Source: the supplement of paper PMC12340641
The full ranking holds about 1,000 compounds; the median of “relative growth recovery (pomalidomide 10 uM = 100%, DMSO = 0%)” is about -1.6, and the highest 2% start at about 21. For the sample, the highest values were picked, then their nearest neighbours and some compounds at random.

What follows are compounds tested on HEK293FT dCK*-IKZF1 (assay: relative growth recovery (pomalidomide 10 uM = 100%, DMSO = 0%); higher = more growth rescue (IKZF1 fusion degradation)). Conditions: compound concentration: 5 uM; AraC concentration: 0.3 uM; overnight pretreatment + 4 days AraC.
Experimental: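 Growth recovery screen of the molecular-glue-like (Specs) library. HEK293FT cells expressing a dCK*-IKZF1 fusion (primary) or dCK* alone (counter) were pretreated overnight with compound at 5 uM, then given 0.3 uM AraC for 4 days. Hoechst nuclei were counted by imaging. Primary: normalised to pomalidomide (100%) and DMSO (0%), mean of 2 replicates. Counter: normalised to no-AraC (100%) and AraC+DMSO (0%), single replicate.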

Row | Compound | relative growth recovery [%]
1 | CCOc1ccccc1OCC(=O)Nc1ccc(S(=O)(=O)Nc2ccccn2)cc1 | -1.77
2 | O=[N+]([O-])c1ccc(S(=O)(=O)Nc2nc3ccccc3nc2Nc2ccccc2)cc1 | 8.16
3 | CCCOc1ccc(C(=O)Nc2ccc(S(=O)(=O)Nc3nc(C)cc(C)n3)cc2)cc1 | -2.85
4 | Cc1ccc(Nc2nc(C3CCCN3C(=O)/C=C/c3csc(C)n3)cs2)nc1 (stereo not given) | 0.31
5 | Cc1cc(C)nc(NS(=O)(=O)c2ccc(NC(=O)COc3ccc(Cl)cc3)cc2)n1 | 3.77
6 | Cc1csc(Nc2cccc(C3CN(C(=O)CCn4ncc5ccccc54)CCO3)n2)n1 (stereo not given) | 18.8
7 | O=C1CCC(N2C(=O)c3cccc(NC[C@H]4CC[C@H](C(=O)O)CC4)c3C2=O)C(=O)N1 (stereo not given in full) | 50.3
8 | Cc1csc(Nc2cccc(C3CN(C(=O)COc4c(C)cccc4C)CCO3)n2)n1 (stereo not given) | 22.3
9 | Cc1cnc(C(=O)N2CCCC2c2cccc(Nc3nc(C)c(C)s3)n2)cn1 (stereo not given) | 4.79
10 | O=C1CCC(N2C(=O)c3ccc(C(=O)O)cc3C2=O)C(=O)N1 (stereo not given) | -0.47
11 | Cc1cnc(Nc2cccc(C3CCN(C(=O)C45CC6CC(CC(C6)C4)C5)CC3)n2)s1 | 1.16
12 | Cc1cnc(NC(=O)CN2CCC(c3cccc(Nc4ncc(C)s4)n3)CC2)s1 | -13.8
13 | O=C(Nc1ccc(S(=O)(=O)Nc2ncccn2)cc1)C(F)(F)F | 12.6
14 | COCCOCC(=O)Nc1ccc(S(=O)(=O)Nc2cc(C)nc(C)n2)cc1 | -1.1
15 | Cc1ccnc(NS(=O)(=O)c2ccc(NC(=O)c3ccc(C)c(C)c3)cc2)n1 | 1.75
16 | Cc1ccc(C(C)C)c(OCC(=O)Nc2ccc(S(=O)(=O)Nc3ccccn3)cc2)c1 | -1.57
17 | CC(C)(C)C(=O)NC1(C(=O)N2CCC(c3cccc(Nc4ncc(Cl)s4)n3)CC2)CCCCC1 | -18.6
18 | Cc1ccnc(NS(=O)(=O)c2ccc(NC(=O)c3ccccc3C)cc2)n1 | -1.84
19 | Cc1csc(Nc2cccc(C3CCCN3C(=O)CCCc3ccc(F)cc3)n2)n1 (stereo not given) | 0.885
20 | Cc1nc(Nc2cccc(C3CN(C(=O)CCc4c(C)n[nH]c4C)CCO3)n2)sc1C (stereo not given) | -0.835
21 | O=C(O)CCOCCNc1cccc2c1C(=O)N(C1CCC(=O)NC1=O)C2=O (stereo not given) | -5.19
22 | COCCC(=O)N1CCC(c2cccc(Nc3ncc(C)s3)n2)CC1 | -3.65
23 | CC(C)Cc1nc2ccccc2n1CC(=O)N1CCC(Cc2cccc(Nc3nccs3)n2)CC1 | -1.89
24 | COCCNC(=O)C1(c2cccc(Nc3ncc(C)s3)n2)CCN(C(=O)C2CCCCC2)CC1 | -5.38

Row | Compound | relative growth recovery [%]
25 | COc1ccc(NC(=O)CN2CCC(c3cccc(Nc4nc(C)cs4)n3)CC2)cc1 | 32.9
26 | Cc1cc(Cl)ccc1OCC(=O)Nc1ccc(S(=O)(=O)Nc2ncccn2)cc1 | -2.19
27 | Cc1cc(C)nc(NS(=O)(=O)c2ccc(NC(=S)NC(=O)/C=C/c3ccccc3)cc2)n1 | -1.71
28 | Cc1nc(Nc2cccc(C3CCCN3C(=O)CCOc3cccc(F)c3)n2)sc1C (stereo not given) | 8.19
29 | Cc1nc(/C=C/C(=O)N2CCC(c3cc4ccccc4c(Nc4nccs4)n3)CC2)cs1 | -17.8
30 | Cc1ccc(C)c(OCC(=O)Nc2ccc(S(=O)(=O)Nc3nc(C)cc(C)n3)cc2)c1 | -2.19
31 | Cc1cnc(NC(=O)CN2CCC(c3cccc(Nc4nc(C)c(C)s4)n3)CC2)s1 | 30.3
32 | Cn1nccc1/C=C/C(=O)N1CCCC(c2cc3ccccc3c(Nc3nccs3)n2)C1 (stereo not given) | -10.2
33 | O=C(CCCOc1ccc(Cl)cc1)Nc1ccc(S(=O)(=O)Nc2ncccn2)cc1 | 0.13
34 | Cc1cnc(Nc2cccc(C(C(=O)N(C)C)C3CCN(C(=O)[C@H](CC(C)C)NC(=O)OC(C)(C)C)CC3)n2)s1 (stereo not given in full) | 3.71
35 | Cc1cnc(Nc2cccc(C3CN(C(=O)C4CCCC4)CCO3)n2)s1 (stereo not given) | -12.3
36 | O=C(O)CN1CCN(c2cccc3c2C(=O)N(C2CCC(=O)NC2=O)C3=O)CC1 (stereo not given) | 0.995
37 | Cc1cnc(Nc2cccc(C3CN(C(=O)C4CCCCC4)CCO3)n2)s1 (stereo not given) | -11.7
38 | Cc1ccc2[nH]nc(C(=O)N3CCCC3c3cccc(Nc4nc(C)cs4)n3)c2c1 (stereo not given) | -0.105
39 | CCC(Oc1ccccc1)C(=O)Nc1ccc(S(=O)(=O)Nc2nc(C)cc(C)n2)cc1 (stereo not given) | -3.29
40 | CCNc1nc(NCC)nc(NS(=O)(=O)c2ccc(N)cc2)n1 | 3.4
41 | Cc1cnc(Nc2cccc(C3CCN(C(=O)c4cccnc4)CC3)n2)s1 | -18.6
42 | CCCc1cnc(Nc2cccc(C3CCN(C(=O)C4CCCCN4C(=O)CN(C)C)CC3)n2)s1 (stereo not given) | -2.86
43 | CC(=O)Nc1ccc(S(=O)(=O)Nc2cc(C)nc(C)n2)cc1 | -1.14
44 | COC(C)(C)C(=O)N1CCCC(c2csc(Nc3ccc(C)cn3)n2)C1 (stereo not given) | 15.9
45 | Cc1csc(Nc2cccc(C3CCCN3C(=O)c3ccc4c(c3)CCCN4C)n2)n1 (stereo not given) | 7.5
46 | Cc1cc(C)nc(NS(=O)(=O)c2ccc(NC(=O)CSc3nc4c(cc3C#N)CCCCC4)cc2)n1 | -5.67
47 | COc1cccc(CCC(=O)N2CCOC(c3cccc(Nc4ncc(C)s4)n3)C2)c1 (stereo not given) | 15.8
48 | Cc1csc(Nc2cccc(C3CCCN3C(=O)CO)n2)n1 (stereo not given) | 1.4

Row | Compound | relative growth recovery [%]
49 | COc1ccc(NC(=O)CN2CCC(c3cccc(Nc4ncc(C)s4)n3)CC2)cc1 | -11
50 | CS(=O)(=O)NCC(=O)N1CCC(c2cccc(Nc3ncc(-c4ccccc4)s3)n2)CC1 | -20.5
51 | O=C(Nc1ccc(S(=O)(=O)Nc2ncccn2)cc1)c1ccc2c(c1)OCO2 | -3.11
52 | Cc1csc(Nc2cccc(C3CN(CC(=O)NCc4ccccn4)CCO3)n2)n1 (stereo not given) | 8.57
53 | CN1CCN(CC(=O)N2CCC(c3cccc(Nc4ncc(-c5ccccc5)s4)n3)CC2)CC1 | -17.9
54 | Cc1ccc(Nc2nc(C3CCCN(C(=O)/C=C/c4csc(C)n4)C3)cs2)nc1 (stereo not given) | 31.5
55 | Cc1cnc(Nc2cccc(C3CN(C(=O)C45CC6CC(CC(C6)C4)C5)CCO3)n2)s1 (stereo not given) | -2.75
56 | O=C(CN1CCC(c2cccc(Nc3nccs3)n2)CC1)Nc1ccc(F)cc1 | 9.19
57 | Nc1ccc(Oc2ccc3c(c2)C(=O)N(c2ccccc2)C3=O)cc1 | 2.54
58 | Cc1cnc(Nc2cccc(C3CCN(CC(=O)Nc4c(F)cccc4F)CC3)n2)s1 | -13.4
59 | COc1ccc(CCC(=O)N2CCOC(c3cccc(Nc4ncc(C)s4)n3)C2)cc1 (stereo not given) | 15.7
60 | CC(Oc1ccccc1)C(=O)Nc1ccc(S(=O)(=O)Nc2ncccn2)cc1 (stereo not given) | -0.515
61 | COc1ccc(-c2csc(Nc3ccc(S(=O)(=O)Nc4cc(OC)nc(OC)n4)cc3)n2)cc1 | -2.94
62 | Cc1ccc(C)c2c1[nH]c1nc(SCC(=O)Nc3cccc(F)c3)nnc12 | -2.81
63 | COc1ccc(OCCCC(=O)Nc2ccc(S(=O)(=O)Nc3ncccn3)cc2)cc1 | -3.56
64 | O=C(CSc1nnc2c(n1)[nH]c1ccccc12)Nc1ccc(F)cc1 | 7.2
65 | COc1cc(NS(=O)(=O)c2ccc(NC(=O)COc3ccc(C)cc3)cc2)nc(OC)n1 | 1.75
66 | CC(=O)Nc1ccc(S(=O)(=O)N(C#N)c2nc(C)cc(C)n2)cc1 | 4.26
67 | Cc1cc(C)c(C(=O)Nc2ccc(S(=O)(=O)Nc3cc(C)nc(C)n3)cc2)c(C)c1 | -1.16
68 | CCCCc1cnc(Nc2cccc(C3CCN(C(=O)C(C)(C)NC(=O)OC(C)(C)C)CC3)n2)s1 | -15.7
69 | Cc1ccc(/C=C/C(=O)Nc2ccc(S(=O)(=O)Nc3ncccn3)cc2)cc1 | -2.17
70 | Cc1ccc(S(=O)(=O)Nc2ccc(S(=O)(=O)Nc3ncccn3)cc2)cc1 | -3.26
71 | Cc1cnc(Nc2cccc(C3CCN(C(=O)CCn4ncc5ccccc54)CC3)n2)s1 | -1.66
72 | COc1ccc(CCC(=O)N2CCOC(c3cccc(Nc4nc(C)cs4)n3)C2)cc1 (stereo not given) | 32.4

Row | Compound | relative growth recovery [%]
73 | Cc1csc(Nc2cccc(C3CCCN3C(=O)Cc3ccc(F)cc3)n2)n1 (stereo not given) | 3.22
74 | CC(=O)N1CCC(c2cccc(Nc3ncc(C)s3)n2)CC1 | -19
75 | Cc1cc(C)nc(NS(=O)(=O)c2ccc(NC(=O)c3oc4ccccc4c3C)cc2)n1 | -2.64
76 | O=C(O)COCCOCCNc1cc2c(cc1F)C(=O)N(C1CCC(=O)NC1=O)C2=O (stereo not given) | -7.7
77 | Cc1ccnc(NS(=O)(=O)c2ccc(NC(=O)c3ccc4c(c3)OCO4)cc2)n1 | 0.925
78 | Cc1cnc(Nc2cccc(C3CCN(C(=O)CC4CCCCC4)CC3)n2)s1 | -13.5
79 | O=C1CCC(N2C(=O)c3cc(F)c(N4CCC(Cn5cc(C(=O)O)cn5)CC4)cc3C2=O)C(=O)N1 (stereo not given) | -2
80 | O=C1CCC(N2C(=O)c3ccc(N4CCC(C(=O)O)CC4)cc3C2=O)C(=O)N1 (stereo not given) | 1.72
81 | Cc1cc(C)c(S(=O)(=O)Nc2ccc(S(=O)(=O)Nc3ncccn3)cc2)c(C)c1 | 6.84
82 | COc1cc(NS(=O)(=O)c2ccc(NC(=O)CCl)cc2)nc(OC)n1 | -5.68
83 | O=S(=O)(Nc1ccc(S(=O)(=O)Nc2ncccn2)cc1)c1ccc(Cl)cc1 | -4.2
84 | Cc1nc(Nc2cccc(C3CCCN3C(=O)COc3ccc(F)cc3)n2)sc1C (stereo not given) | 14.4
85 | COc1ccc(Cl)cc1C(=O)Nc1ccc(S(=O)(=O)Nc2nccc(C)n2)cc1 | -1.7
86 | Cc1cc(C)nc(NS(=O)(=O)c2ccc(/N=C3/NC(=O)CS3)cc2)n1 | -0.9
87 | Cc1cnc(Nc2cccc(C3CCN(C(=O)C4(N)CCCCC4)CC3)n2)s1 | -17.6
88 | Cc1csc(Nc2cccc(C3CCN(CC(=O)NCc4ccccn4)CC3)n2)n1 | -8.2
89 | COc1cc(NS(=O)(=O)c2ccc(NC(=O)c3ccccc3C)cc2)nc(OC)n1 | -0.335
90 | CCC(C)(C)C(=O)Nc1ccc(S(=O)(=O)Nc2ncccn2)cc1 | -5.08
91 | Cc1cnc(Nc2cccc(C3CN(C(=O)C4CC4c4ccc(Cl)cc4)CCO3)n2)s1 (stereo not given) | 28.4
92 | Cc1cccc(C(=O)Nc2ccc(S(=O)(=O)Nc3nc(C)cc(C)n3)cc2)c1 | 4.85
93 | COc1ccccc1OCC(=O)Nc1ccc(S(=O)(=O)Nc2ncccn2)cc1 | 1.59
94 | Cc1cnc(Nc2cccc(C3CCCN3C(=O)c3nccc4ccccc34)n2)s1 (stereo not given) | 2.39
95 | CC(=O)NC1(CC(=O)N2CCC(c3cccc(Nc4ncc(C)s4)n3)CC2)CCCCC1 | -11.7
